Rows were chosen to be rich in hits. Some 2.7% of all compounds tested hit in one or more screens of this group.
Nrf2 activator: activates Nrf2 signaling; Potency, µM (highest dose often 46.1 µM), without a hit: top-dose activation, hits mostly activators; AREc32 ARE-luciferase reporter (MCF7-derived line), luminescence, 24 h; actives 0.31% (n = 410,000); AID 624171; also: potency is read from the fitted curve at half-maximal effect; % of control where 0% means no effect; nearly all actives have a fitted effect of over 65% in size
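Luminescent ARE reporter assay in AREc32_Fluc cells: overnight plating at 37 deg C, 24 hr compound incubation, Steady-Glo added, 30 min RT before reading.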
ERG Ets-DNA blk: inhibitors of human ERG Ets domain-DNA interaction. actives 0.028% (n = 370,000). Potency, µM (top dose mostly 76.9 µM), for inactives: top-dose FP activity, negative = inhibition, actives largely listed as inhibitors. fluorescence polarization, His-ERG Ets domain / labelled DNA. P11308. AID 624246; active = well fitted inhibition curve with a large enough effect in the polarisation, with a control signal flat; inconclusive = small, poorly fitted or top-dose-only effect, or effect the other way, or a change in a side signal; inactive = no such curve, though single readings can be large or run the other way; the % refers to the polarisation;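 also: polarization taken with two DNA probes labelled with fluorescein and Texas red; potency is read from the fitted curve at half-maximal effect; % of control where 0% means no effect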
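His-tagged ERG Ets domain (1 uM in the protein solution; 300mM KCl, 50mM Tris-HCl, 1mM EDTA, 1mM DTT, pH 7.5) received compound, then a probe mix of 5 nM fluorescein-DNA and 100nM Texas-615-DNA. Fluorescence polarization was read for both dyes.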
A549 viability: A549 cytotoxicity, counter-screen for Nrf2 inhibitors | A549 ARE-Fluc cells, CellTiter-Fluor viability, 18-24 h | Potency, µM (series often up to 46 µM), without a hit: top-dose activity change, negative = cytotoxicity, hits mostly inhibitors | actives 0.16% (n = 390,000) | AID 504648; also: potency is read from the fitted curve at half-maximal effect; % is scaled to controls: 0 for no effect and ±100 for the full control effect
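Cytotoxicity counterscreen: CellTiter-Fluor fluorescence was measured in A549 ARE_Fluc cells after 18-24 h of compound exposure in a concentration series. The subsequent BugLite luminescent read reports ARE-luciferase activity.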
Nrf2 inh: blocks Nrf2 signaling. actives 2.1% (n = 360,000). Potency, µM (highest dose often 46 µM), without a hit: at the top dose activity change, negative = inhibition, hits mostly inhibitors. A549 ARE-Fluc reporter, luciferase luminescence, 18-24 h; also: potency is read from the fitted curve at half-maximal effect; % is scaled to controls: 0 for no effect and ±100 for the full control effect; nearly all actives have a fitted effect of over 60% in size
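Quantitative HTS in A549 cells stably bearing an antioxidant response element-firefly luciferase construct. Inhibition of Nrf2-driven transcription was scored by luminescence after 18-24 h of compound exposure at 37 °C.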
ALOX12 inh: blocks human arachidonate 12S-lipoxygenase | actives 1.1% (n = 580,000) | Potency, µM (series often up to 108 µM), inactives show at the highest dose activity change, negative = inhibition, most hits filed as inhibitors | purified 12hLO, xylenol orange hydroperoxide absorbance | AID 1671190 | P18054; also: potency is read from the fitted curve at half-maximal effect; % is scaled to controls: 0 for no effect and ±100 for the full control effect
Target sequence (P18054 whole entry, looked up): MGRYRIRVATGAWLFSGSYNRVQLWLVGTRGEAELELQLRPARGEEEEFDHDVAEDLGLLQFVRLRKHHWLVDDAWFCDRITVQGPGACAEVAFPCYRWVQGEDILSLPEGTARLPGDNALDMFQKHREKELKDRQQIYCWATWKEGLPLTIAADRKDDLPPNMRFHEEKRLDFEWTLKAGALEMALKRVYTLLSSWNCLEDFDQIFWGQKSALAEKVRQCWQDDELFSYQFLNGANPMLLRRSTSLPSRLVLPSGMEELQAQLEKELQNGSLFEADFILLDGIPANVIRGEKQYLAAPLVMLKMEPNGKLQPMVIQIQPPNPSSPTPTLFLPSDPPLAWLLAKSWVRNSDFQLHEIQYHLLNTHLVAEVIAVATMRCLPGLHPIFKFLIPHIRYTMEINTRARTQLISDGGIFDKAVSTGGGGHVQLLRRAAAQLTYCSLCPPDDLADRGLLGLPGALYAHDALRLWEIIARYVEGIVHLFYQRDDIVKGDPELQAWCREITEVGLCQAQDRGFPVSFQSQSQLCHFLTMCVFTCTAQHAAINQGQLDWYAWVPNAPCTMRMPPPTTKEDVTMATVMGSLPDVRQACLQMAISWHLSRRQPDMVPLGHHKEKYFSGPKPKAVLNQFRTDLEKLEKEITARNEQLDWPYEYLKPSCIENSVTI
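Purified human 12hLO (150 nM final) in 25 mM Hepes, 0.01% Triton X-100, pH 7.0 was preincubated 15 min at room temperature with compound. Then 40 uM arachidonic acid was added, 30 min. Hydroperoxide was read by Fe-XO absorbance ratio 573/405 nm.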
LDHA inh: blocks human lactate dehydrogenase A. activity change, % (values are at about 110 or 230 µM). P00338. actives 0.15% (n = 480,000). purified LDHA, NADH/diaphorase-resazurin fluorescence; hits give low values; in the data active = activity change below about -30%; inconclusive = mostly about -25% to -30%;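 also: plate controls were DMSO wells for no effect and wells without enzyme for full effect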
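Remaining NADH was detected by diaphorase (0.133 mg/mL) converting 37 µM resazurin to fluorescent resorufin, read at 0 and 20 minutes. The preceding 5-minute room-temperature reaction used 2 nM LDHA, 0.2 mM sodium pyruvate and 0.06 mM NADH at pH 7.4.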
Starred values were filed as active, the others as inactive; ? = inconclusive; . = not tested or not shown. Unless noted, calls follow the shape of the dose curve; as a rule, active = well fitted curve in the direction sought with a large enough effect; inconclusive = small, poorly fitted or top-dose-only effect, or another doubt; inactive = no such curve, though single readings can be large; an effect the other way counts as inactive or inconclusive.

SMILES	Nrf2 activator	ERG Ets-DNA blk	A549 viability	Nrf2 inh	ALOX12 inh	LDHA inh
O=C(OCc1ccccc1)N1CCC2CC1c1cc(N3CCN(C(=S)NCCc4ccccc4)CC3)ccc12 (configuration not stated)	4%	.	.	.	20µM*	-20
Cc1ccc(C(=O)n2cnnc2N)cc1	-2%	-4%	0%	8.2µM*	-16%	-11
CCOC(=O)c1c(NC(=O)COC(=O)c2cccnc2OCC)sc(C(=O)N(CC)CC)c1C	5%	-3%	-25%	15µM*	-8%	-2
Cc1cc2c3c([nH]c2cc1S(=O)(=O)N1CCC2(CC1)OCCO2)CC(C)(C)CC3=O	3%	20%	16%	23µM*	0%	-7
CCN1CCN(C(C)CNC(=O)NCc2nc(C)cs2)CC1 (configuration not stated)	.	.	.	.	9%	6
O=C(NC(=S)Nc1ccccc1N1CCOCC1)c1ccc(-c2cccc(Cl)c2)o1	0%	3%	-3%	17%	40µM*	-4
O=C(Nc1cccc(C(F)(F)F)c1)Nc1ccc2snnc2c1	-1%	4%	?	21µM*	-23%	0
CCc1c(C)sc(NC(=O)C2CC3CCC2C3)c1C#N (configuration not stated)	.	.	.	.	16µM*	-3
S=C(NN=C1CCC(c2ccccc2)CC1)NC1CCCCC1 (configuration not stated)	.	.	.	.	35µM*	-2
O=C(CCN=C1NS(=O)(=O)c2ccccc21)Nc1ccc(F)cc1Cl	5%	12%	10%	9.2µM*	-13%	2
c1ccc2[nH]c3cc4ncnc4cc3nc2c1	0%	9%	?	5.8µM*	-20%	25
CCN(CC)c1ccc(/C=C/C(=O)C2C(=O)C=C(C)OC2=O)cc1 (configuration not stated)	6%	135%	1%	?	4%	10
O=C(OCc1nnc(-c2ccccc2)o1)c1ccc(Br)o1	-1%	3%	5%	1%	-4%	-8
Cc1ccc2c(c1)=N/C(=N\c1[nH]c(O)c3ccccc13)N=2	-3%	.	.	.	-3%	-3
Cc1ccc(C(=O)N2CCC3(CC2)NC(=O)N(c2cccc(F)c2)N3)s1	.	.	.	.	-70%	.
COc1cc(SC)ccc1C(=O)Nc1nc2ccccc2[nH]1	-2%	13%	-12%	1.6µM*	18%	-3
COc1ccc2c(c1)CCc1cc(C(=O)N3CCN(c4ccc(N5CCOCC5)nn4)CC3)sc1-2	3%	-9%	-4%	18µM*	.	17
Cc1ccccc1OCC(O)Cn1c(N)nc2c1c(=O)n(C)c(=O)n2C (configuration not stated)	.	.	.	.	-15%	-37*
O=C(Cc1ccc(Cl)cc1)NCc1coc(-c2cccs2)n1	.	.	.	.	?	-19
CCCOc1c(C(=O)OC)sc2ccc(NC(=O)c3cccc(F)c3)cc12	.	.	.	.	-4%	0
CCOc1ccccc1C1N=C(c2ccc(OC)cc2)CC(c2ccccc2O)N1 (configuration not stated)	16µM*	6%	-10%	?	-24%	-4
CCc1ccc2c(Cn3cc(S(=O)(=O)N(C)C)ccc3=O)cc(=O)oc2c1	.	.	.	.	?	7
Cc1ccc(CN(C(=O)CCCc2cccs2)C2CC2)cc1	.	.	.	.	8.9µM*	3
COC(=O)c1c(NC(NC(=O)C(C)C)C(Cl)(Cl)Cl)sc2c1CCC2 (configuration not stated)	3%	4%	-1%	18µM*	-1%	0
N#CCCn1cc(-c2csc(NC3CC3)n2)c2ccccc21	.	.	.	.	14µM*	11
SMILES	Nrf2 activator	ERG Ets-DNA blk	A549 viability	Nrf2 inh	ALOX12 inh	LDHA inh
COc1ccc(C2=C(O)C(=O)N(Cc3ccccn3)C2c2ccccc2F)cc1 (configuration not stated)	.	.	.	.	?	2
CSc1nsc(SC)c1C(=O)NC(=O)Nc1cccnc1	2%	-8%	-11%	-27%	154%	0
C=CCc1ccccc1OCC(O)CN1CCOCC1 (configuration not stated)	2%	-3%	10%	10%	40µM*	5
CN(c1ccccc1)S(=O)(=O)c1cccc(NC(=O)Cc2n[nH]c(=O)c3ccccc23)c1	0%	-5%	-9%	16µM*	?	-1
Cc1ccc2sc(N(CCCN(C)C)C(=O)c3ccc(S(=O)(=O)N(C)Cc4ccccc4)cc3)nc2c1C	-1%	-11%	?	1%	28µM*	1
O=C(NCCNc1ccnc2cc(Cl)ccc12)c1ccccc1F	4%	-6%	-10%	18µM*	23%	-4
O=C(CSc1nnc(-c2ccco2)c(-c2ccco2)n1)Nc1ccccc1	13µM*	6%	-12%	-18%	?	10
COc1ccc(O)c(C(=O)c2cc(SCC(=O)O)c3nc4sc5c(c4c(=O)n3c2)CCCC5)c1	0%	4%	-20%	3%	35µM*	3
CNC(=S)N/N=C/c1c(C)c(C(=O)c2ccc(F)cc2)n2ccccc12	4%	10%	-3%	-5%	35µM*	-3
O=C1C2CC=C(Cl)CC2C(=O)N1CC1Cc2ccccc2CO1 (configuration not stated)	3%	-3%	14%	-4%	.	1
CN=Cc1sc2ccccc2c1O	5%	.	-30%	-11%	-27%	0
CC(NC(=O)c1cc(-c2ccco2)nc2ccccc12)c1ccccc1 (configuration not stated)	.	.	.	.	45µM*	-12
COc1ccccc1Oc1coc2cc(OC(=O)c3cccs3)ccc2c1=O	.	.	.	.	-6%	-8
COc1cc(/C=C/c2ccc(O)cc2)cc(OC)c1	17%	11%	-3%	4%	?	3
Cc1c(C#N)c(O)[nH]c(=O)c1N=Nc1ccc(S(N)(=O)=O)cc1	2%	2%	-14%	?	40µM*	4
Cc1cc(C)nc(NC(=NCCc2c[nH]c3ccccc23)NC(=O)C(C)(C)C)n1	0%	0%	?	21µM*	?	-3
COc1ccc(/C=C/c2noc(-c3ccccc3O)n2)cc1	2%	1%	7%	?	11%	2
CC(=O)N1CCc2c(sc3c2c(=O)n(Cc2ccccc2)c(=O)n3Cc2cccc(Cl)c2)C1	-1%	1%	-21%	21µM*	-21%	0
